Results from PubChem BioAssay (Tox21).
Results filed as inconclusive are left out. Active and inactive are the calls of the source. The call rests on the fitted dose curve; in most records, active means well fitted cell-killing curve with a large enough effect in the repeat runs; inconclusive means weak or mixed curves; inactive means no such curve, though single readings can be large or run the other way.

Experiment: qHTS assay to identify small molecule antagonists of the androgen receptor (AR) signaling pathway - cell viability counter screen (AID 743033; further: nearly all actives have a fitted effect of over 45% in size)
Settings: AR-bla HEK293 viability, CellTiter-Glo luminescence, 16 h; series mostly up to 58.5 µM
Excerpt: National Center for Advancing Translational Sciences [NCATS]
NIH Chemical Genomics Center [NCGC]
U.S. Environmental Protection Agency [EPA]
National Institutes of Environmental Health Sciences [NIEHS]
National Toxicology Program [NTP]
U.S. Food and Drug Administration [FDA]
Androgen receptor (AR), a nuclear hormone receptor, plays a critical role in AR-dependent prostate cancer and other androgen related diseases. Endocrine disrupting chemicals (EDCs) and their interactions with steroid hormone receptors like AR may cause disruption of normal endocrine function as well as interfere with metabolic homeostasis, reproduction, developmental and behavioral functions. To identify the compounds that inhibit AR signaling, GeneBLAzer AR-UAS-bla-GripTite cell line (Invitrogen, Carlsbad, CA, USA) containing a beta-lactamase reporter gene under control of an Upstream Activator Sequence (UAS) stably integrated into HEK293 cells was used to screen the Tox21 10K compound library. The cytotoxicity of the Tox21 compound library against the AR-bla cell line was tested in parallel by measuring the cell viability using CellTiter-Glo assay in the same wells.
Tox21 Assay Protocol Summary:
AR-bla cells were dispensed at 2,000 cells/5 uL of assay medium per well into black wall/clear-bottom 1536-well plates using a Multidrop Combi (ThermoFisher Scientific, Waltham, MA) dispenser. After the assay plates were incubated at a 37C and 5% CO2 for 4 hr, 23 nL of compounds dissolved in DMSO, positive controls or DMSO only was transferred to the assay plate by a Pintool station (Kalypsys, San Diego, CA), followed by addition of 1 uL of agonist (R1881) in culture medium using a Bioraptr Flying Reagent Dispenser (FRD) workstation (Beckman Coulter, Indianapolis, IN, USA). The plates were incubated at a 37C and 5% CO2 for 16 h. After 1 uL of LiveBLAzerTM B/G FRET substrate was added using a Bioraptr FRD, the plates were incubated at room temperature for 2 h and fluorescence intensity was measured by an Envision plate reader (PerkinElmer, Shelton, CT). For cell viability readout that measures cytotoxicity, 4 ul/well of CellTiter-Glo reagent was added into the assay plates using a Bioraptr FRD. After 30 min incubation at room temperature, the luminescence intensity in the plates was measured using a ViewLux (PerkinElmer) plate reader.

SMILES	outcome
O=C(O)c1cccc([N+](=O)[O-])c1	inactive
CCCCC1C(=O)N(c2ccccc2)N(c2ccccc2)C1=O	inactive
O=C(O)c1cccnc1	inactive
CCCCCCCCCCCCCCCC(=O)O	inactive
CCC1(c2ccccc2)C(=O)NCNC1=O	inactive
O=c1cc[nH]c(=S)[nH]1	inactive
O=C(c1ccccc1)c1ccccc1	inactive
OCCc1ccccc1	inactive
CC(O)CO (stereo not given)	inactive
NC(N)=NC(=O)c1nc(Cl)c(N)nc1N	inactive
C/C=C/c1ccc(OC)cc1	inactive
CCCNC(=O)NS(=O)(=O)c1ccc(Cl)cc1	inactive
Cn1c(=O)c2[nH]cnc2n(C)c1=O	inactive
CC(C)[C@@H]1CC[C@@H](C)C[C@H]1O	inactive
O=C(O)CS	inactive
NC(=O)c1ccccc1O	inactive
O=C(c1ccccc1)C(O)c1ccccc1 (stereo not given)	inactive
Cn1cc[nH]c1=S	inactive
c1ccc2[nH]ccc2c1	inactive
CC(=O)NS(=O)(=O)c1ccc(N)cc1	inactive

SMILES	outcome
O=C1NC(=O)c2ccccc21	inactive
Cc1ccc(O)cc1	inactive
Nc1ccc(S(=O)(=O)Nc2nccs2)cc1	inactive
CCCC(O)C(CC)CO (stereo not given)	inactive
Nc1ccc(S(=O)(=O)c2ccc(N)cc2)cc1	inactive
C[C@]12C=CC(=O)C=C1CC[C@@H]1[C@@H]2[C@@H](O)C[C@@]2(C)[C@H]1CC[C@]2(O)C(=O)CO	inactive
Cc1ccc(S(=O)(=O)NC(=O)NN2CCCCCC2)cc1	inactive
Cc1cn([C@H]2C[C@H](N=[N+]=[N-])[C@@H](CO)O2)c(=O)[nH]c1=O	inactive
O=C(O)CCC(=O)O	inactive
Nc1ccn([C@H]2CC[C@@H](CO)O2)c(=O)n1	inactive
O=S(=O)(O)c1ccc2cc(O)ccc2c1	inactive
CCCCC(CC)COC(=O)/C=C/c1ccc(OC)cc1 (stereo not given)	inactive
CCCN(CCC)S(=O)(=O)c1ccc(C(=O)O)cc1	inactive
Oc1ccc(/C=C/c2cc(O)cc(O)c2)cc1	inactive
O=C(C1CCCCC1)N1CC(=O)N2CCc3ccccc3C2C1 (stereo not given)	inactive
NC(=O)NC1NC(=O)NC1=O (stereo not given)	inactive
Cc1cc(=O)[nH]c(=S)[nH]1	inactive
COc1c2occc2cc2ccc(=O)oc12	inactive
Cc1ccccc1C(OCCN(C)C)c1ccccc1 (stereo not given)	inactive
NS(=O)(=O)c1cc(C(=O)O)c(NCc2ccco2)cc1Cl	inactive
